Measurements published in the supplement of paper PMC6555819.

Legend:
Assay in all cases: PBM binding z-score (relative to random genomic background probes); higher = stronger binding; sequences stand for … in GC…GCGATTGACAGCGTAGAATGAAGG
[1] = test system: FXR:RXRa (NR concentration 270 nM, RXRa partner concentration 90 nM)
Procedure, shortened: (§1)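 On custom Agilent 4×180K arrays, double-stranded probes with 34-nt variable regions carried direct-repeat seeds, single-nucleotide variants, half-site ablations or random human genomic background. Ligand-free nuclear receptor dimers were applied for 1 h, and binding was read with antibodies against each partner (one per run). Binding z-scores come from regression-normalized fluorescence, with the random background probes as reference.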

[2] = test system: LXRa:RXRa (NR concentration 270 nM, RXRa partner concentration 90 nM)
Procedure, shortened: as §1

[3] = test system: LXRa homodimer (NR concentration 270 nM)
Procedure, shortened: as §1

[4] = test system: LXRb:RXRa (NR concentration 270 nM, RXRa partner concentration 90 nM)
Procedure, shortened: as §1

[5] = test system: LXRb homodimer (NR concentration 270 nM)
Procedure, shortened: as §1

[6] = test system: PPARa:RXRa (NR concentration 270 nM, RXRa partner concentration 90 nM)
Procedure, shortened: as §1

[7] = test system: PPARg:RXRa (NR concentration 180 nM, RXRa partner concentration 90 nM)
Procedure, shortened: as §1

[8] = test system: PPARg:RXRa 270nM:90nM, anti-RXR (NR concentration 270 nM, RXRa partner concentration 90 nM)
Procedure, shortened: as §1

[9] = test system: PPARg:RXRa 30nM:10nM, anti-RXR (NR concentration 30 nM, RXRa partner concentration 10 nM)
Procedure, shortened: as §1

[10] = test system: PPARg:RXRa 90nM:30nM, anti-RXR (NR concentration 90 nM, RXRa partner concentration 30 nM)
Procedure, shortened: as §1

[11] = test system: PPARg:RXRa DBDmut IVT, anti-RXR (DBD mutation: RXRa K156A/R161A, NR concentration 270 nM, RXRa partner concentration 90 nM)
Procedure, shortened: as §1

[12] = test system: PPARg:RXRa IVT, anti-PPARg (NR concentration 270 nM, RXRa partner concentration 90 nM)
Procedure, shortened: as §1

[13] = test system: PPARg DBDmut:RXRa IVT, anti-PPARg (DBD mutation: PPARg1 K132A/R137A, NR concentration 270 nM, RXRa partner concentration 90 nM)
Procedure, shortened: as §1

[14] = test system: PPARg DBDmut IVT, anti-PPARg (DBD mutation: PPARg1 K132A/R137A, NR concentration 270 nM)
Procedure, shortened: as §1

[15] = test system: PPARg homodimer (NR concentration 180 nM)
Procedure, shortened: as §1

[16] = test system: PXR:RXRa (NR concentration 270 nM, RXRa partner concentration 90 nM)
Procedure, shortened: as §1

[17] = test system: PXR homodimer (NR concentration 270 nM)
Procedure, shortened: as §1

[18] = test system: RARa:RXR (NR concentration 270 nM, RXRa partner concentration 90 nM)
Procedure, shortened: as §1

[19] = test system: RARa homodimer (NR concentration 270 nM)
Procedure, shortened: as §1

[20] = test system: RARb:RXRa (NR concentration 270 nM, RXRa partner concentration 90 nM)
Procedure, shortened: as §1

CAAACTAGGTCAAGGTCGAAGTCGGTTTGTGCCA was tested, and the PBM binding z-score [1] was 4.68, the PBM binding z-score [2] was 3.03 and the PBM binding z-score [3] was 0.706. The PBM binding z-score [4] was 2.37, the PBM binding z-score [5] was -0.00931 and the PBM binding z-score [6] was 5.05. The PBM binding z-score [7] was 8.77, the PBM binding z-score [8] was 7.1 and the PBM binding z-score [9] was 5.52. The PBM binding z-score [10] was 7.19, the PBM binding z-score [11] was 8.51 and the PBM binding z-score [12] was 8.63. It also gave a PBM binding z-score [13] of 2.92, a PBM binding z-score [14] of 2.06 and a PBM binding z-score [15] of 3.02. For the same sequence, the PBM binding z-score [16] was 2.71, the PBM binding z-score [17] was 0.704 and the PBM binding z-score [18] was 3.14. It also gave a PBM binding z-score [19] of 0.902 and a PBM binding z-score [20] of 4.47.
With GCTTGTAGATCAAGGTTAAGCAAGACTAAGCTAA the PBM binding z-score [1] was 0.263, the PBM binding z-score [2] was 0.428 and the PBM binding z-score [3] was -0.624. For the same sequence, the PBM binding z-score [4] was 0.0406, the PBM binding z-score [5] was -0.925 and the PBM binding z-score [6] was 1.77. It also gave a PBM binding z-score [7] of 1.05, a PBM binding z-score [8] of 1.94 and a PBM binding z-score [9] of 0.405. For the same sequence, the PBM binding z-score [10] was 1.6, the PBM binding z-score [11] was 1.5 and the PBM binding z-score [12] was 1.36. The PBM binding z-score [13] was -0.46, the PBM binding z-score [14] was -0.377 and the PBM binding z-score [15] was 0.0849. The PBM binding z-score [16] was 0.191, the PBM binding z-score [17] was -0.43 and the PBM binding z-score [18] was 1.07. For the same sequence, the PBM binding z-score [19] was -0.348 and the PBM binding z-score [20] was 0.844.
TCATATAGGTAAACAGGTGTAAGTCCGTAAGTTA gave a PBM binding z-score [1] of 0.827, a PBM binding z-score [2] of 0.785 and a PBM binding z-score [3] of -0.0064. The PBM binding z-score [4] was 0.69, the PBM binding z-score [5] was -0.189 and the PBM binding z-score [6] was 1.41. The PBM binding z-score [7] was 1.35, the PBM binding z-score [8] was 2.56 and the PBM binding z-score [9] was 3.79. The PBM binding z-score [10] was 3.09, the PBM binding z-score [11] was 3.98 and the PBM binding z-score [12] was 2.97. It also gave a PBM binding z-score [13] of 1.63, a PBM binding z-score [14] of 0.913 and a PBM binding z-score [15] of 1.12. The PBM binding z-score [16] was 0.63, the PBM binding z-score [17] was 0.672 and the PBM binding z-score [18] was 0.946. For the same sequence, the PBM binding z-score [19] was 1.32 and the PBM binding z-score [20] was 0.512.
In the case of CGAACTAGGTCATCCAGGGCAGTGAATACATTGA, the PBM binding z-score [1] is reported as 4.8, the PBM binding z-score [2] is reported as 3.06 and the PBM binding z-score [3] is reported as 0.45. For the same sequence, the PBM binding z-score [4] was 2.11, the PBM binding z-score [5] was -0.0808 and the PBM binding z-score [6] was 5.08. For the same sequence, the PBM binding z-score [7] was 7.91, the PBM binding z-score [8] was 6.54 and the PBM binding z-score [9] was 4.15. It also gave a PBM binding z-score [10] of 5.95, a PBM binding z-score [11] of 8.06 and a PBM binding z-score [12] of 8.48. For the same sequence, the PBM binding z-score [13] was 5.35, the PBM binding z-score [14] was 1.78 and the PBM binding z-score [15] was 2.66. For the same sequence, the PBM binding z-score [16] was 2.66, the PBM binding z-score [17] was 1.95 and the PBM binding z-score [18] was 2.47. For the same sequence, the PBM binding z-score [19] was 0.454 and the PBM binding z-score [20] was 4.29.
AGAATGAGGTTCCCAAAGATCAGGGAAACGCTTG was tested, and the PBM binding z-score [1] was -0.395, the PBM binding z-score [2] was -0.315 and the PBM binding z-score [3] was -0.36. For the same sequence, the PBM binding z-score [4] was -0.576, the PBM binding z-score [5] was -0.694 and the PBM binding z-score [6] was 0.11. It also gave a PBM binding z-score [7] of 0.423, a PBM binding z-score [8] of 0.0468 and a PBM binding z-score [9] of 0.142. It also gave a PBM binding z-score [10] of 0.0809, a PBM binding z-score [11] of 0.186 and a PBM binding z-score [12] of 0.311. It also gave a PBM binding z-score [13] of 1.11, a PBM binding z-score [14] of 0.173 and a PBM binding z-score [15] of 0.224. For the same sequence, the PBM binding z-score [16] was -0.152, the PBM binding z-score [17] was -0.346 and the PBM binding z-score [18] was 0.182. The PBM binding z-score [19] was -0.181 and the PBM binding z-score [20] was -0.0949.
For ACTAGCAGGCCCAGTTTGGGTCACTCAAACAAAG, the PBM binding z-score [1] was -0.0555, the PBM binding z-score [2] was -0.448 and the PBM binding z-score [3] was -0.417. For the same sequence, the PBM binding z-score [4] was 0.4, the PBM binding z-score [5] was -0.861 and the PBM binding z-score [6] was 0.93. It also gave a PBM binding z-score [7] of -0.337, a PBM binding z-score [8] of 0.0503 and a PBM binding z-score [9] of -0.523. The PBM binding z-score [10] was -0.144, the PBM binding z-score [11] was -0.917 and the PBM binding z-score [12] was 0.48. It also gave a PBM binding z-score [13] of -1.4, a PBM binding z-score [14] of -0.708 and a PBM binding z-score [15] of -0.457. It also gave a PBM binding z-score [16] of 0.133, a PBM binding z-score [17] of -0.753 and a PBM binding z-score [18] of 0.833. For the same sequence, the PBM binding z-score [19] was -0.613 and the PBM binding z-score [20] was 0.828.
In the case of CCTAGCAGGCCAATCTGGGTCACTCTAGGCTTGA, the PBM binding z-score [1] is reported as 0.0739, the PBM binding z-score [2] is reported as 0.774 and the PBM binding z-score [3] is reported as -0.56. The PBM binding z-score [4] was 0.28, the PBM binding z-score [5] was -1.07 and the PBM binding z-score [6] was 2.36. For the same sequence, the PBM binding z-score [7] was 1.46, the PBM binding z-score [8] was 1.75 and the PBM binding z-score [9] was -0.203. The PBM binding z-score [10] was 0.673, the PBM binding z-score [11] was 3.94 and the PBM binding z-score [12] was 4.77. The PBM binding z-score [13] was -0.959, the PBM binding z-score [14] was -1.14 and the PBM binding z-score [15] was 0.236. The PBM binding z-score [16] was 0.544, the PBM binding z-score [17] was -0.524 and the PBM binding z-score [18] was 1.17. For the same sequence, the PBM binding z-score [19] was -1.01 and the PBM binding z-score [20] was 1.28.
